This is a sample that favours compounds with a hit; in the whole collection about 4.7% have one here.
tim23-1 inh = tim23-1 yeast growth inhibition; S. cerevisiae tim23-1 growth, BacTiter-Glo luminescence, 24 h; 1.3% of 330,000 active; AID 463212; inhibition, % at 20 µM;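 active = growth inhibition of the mutant yeast at or above 50%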;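 note: temperature-sensitive mutant grown at 25 °C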
tim10-1 inh = growth inhibitors of tim10-1 mutant yeast. 2.2% of 330,000 active. inhibition, % at 20 µM. S. cerevisiae tim10-1 ts strain growth, BacTiter-Glo, 24 h;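 active = inhibition of at least 40%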;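 note: mutant grown at 25 °C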
TIM10 inh = growth inhibitors of TIM10 yeast strain | inhibition, % at 10 µM | AID 463195 | 1.4% of 330,000 active | S. cerevisiae TIM10 strain growth, BacTiter-Glo luminescence, 24 h;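 active = inhibition of 40% or more at the single tested concentration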;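 note: wild-type TIM10 isogenic control strain grown at permissive 25 °C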
SKKanGAS inh = SKKanGAS growth inhibition | S. pyogenes SKKanGAS, kanamycin growth, BacTiter-Glo, 6 h | inhibition, % at 7.5 µM | 1.3% of 300,000 active;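 active = mean replicate score, as percent of positive control median, at least 50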;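 note: strain carries kanamycin resistance gene driven by streptokinase promoter and grows in 40 µg/ml kanamycin; loss of luminescence reflects streptokinase promoter inhibition or plain growth inhibition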
PfHsp90 yeast 2 = inhibits growth of yeast expressing Plasmodium falciparum Hsp90 | S. cerevisiae expressing PfHsp90, BacTiter-Glo ATP, 48 h; yeast lacking PDR1 and PDR3 efflux regulators | inhibition, % at 9.4 µM | 0.32% of 310,000 active | AID 504621;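 active = every replicate shows inhibition above about 80%, whatever the replicate mean, limit read from the data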
EBI2 antag = EBI2 (human) antagonism; P32249; EBI2 beta-arrestin recruitment, luminescence, 7a,25-OHC stimulated; inhibition, % at 5 µM; 0.81% of 360,000 active; AID 651636; in the data active = inhibition above about 38%;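 note: enzyme fragment complementation signal reports receptor beta-arrestin coupling in cells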
Target sequence (P32249 whole entry, looked up, the tested form may be a part): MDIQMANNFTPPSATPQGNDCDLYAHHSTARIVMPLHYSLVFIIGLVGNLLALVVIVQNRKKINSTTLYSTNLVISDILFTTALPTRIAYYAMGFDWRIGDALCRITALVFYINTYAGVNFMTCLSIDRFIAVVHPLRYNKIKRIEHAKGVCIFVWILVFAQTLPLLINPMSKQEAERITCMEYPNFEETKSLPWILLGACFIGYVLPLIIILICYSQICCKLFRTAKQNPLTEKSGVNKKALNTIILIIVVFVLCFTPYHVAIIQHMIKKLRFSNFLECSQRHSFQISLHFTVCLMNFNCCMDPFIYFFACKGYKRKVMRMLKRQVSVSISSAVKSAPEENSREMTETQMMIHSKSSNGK
tim10-1 confirm = tim10-1 yeast growth inhibition, confirmed; shares compounds with tim10-1 inh; S. cerevisiae tim10-1 ts strain growth, BacTiter-Glo, 24 h; inhibition, % at 20 µM; 56% of 7,400 active;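 active = inhibition of yeast growth at or above a set limit in either of two repeat tests at 20 µM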;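 note: tim10-1 mutant grown at permissive 25 °C to find synthetic lethal compounds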
Of the large screens only hits and unclear results are named; the others gave an inactive call (follow-up assays come after a bar, where shown).

Fc1ccc(-c2ccnc3nc(N4CCOCC4)nn23)cc1	none (no result: PfHsp90 yeast 2)
COc1ccc(CCNC(=O)CCCCCn2c(SCC(N)=O)nc3cc4c(cc3c2=O)OCO4)cc1OC	none
CCNc1nnc(CSc2nc3ccccc3s2)s1	tim10-1 inh 44 | tim10-1 confirm 39
Cc1[nH]n(-c2ncc(-c3ccccc3)s2)c(=O)c1C(c1ccc(Cl)cc1)C(C#N)C#N (centres undefined)	SKKanGAS inh 61
Cc1ccc(CNC(=O)c2nn(C)c(C)c2[N+](=O)[O-])cc1	none
Cc1ccccc1C(=O)NC(=S)Nc1ccccc1N1CCCC1	tim10-1 inh 50.6 | tim10-1 confirm 37.2
CSc1ccccc1C(=O)NC1CCCN(c2ccc(C(F)(F)F)cn2)C1 (centres undefined)	tim10-1 inh 43 | tim10-1 confirm inactive
NS(=O)(=O)c1ccc(CNS(=O)(=O)c2cc(Cl)ccc2Cl)cc1	none
CN(CCCS(=O)(=O)[O-])c1ccc(/C=C/c2ccc3ccccc3[n+]2C)cc1	tim10-1 inh 43 | tim10-1 confirm inactive
Cc1ccc(N=C2C(=O)Nc3ccc(Br)cc32)cc1	tim10-1 inh 48.5 | tim10-1 confirm inactive
CCOc1cc(N2CCOCC2)c(OCC)cc1NC(=O)c1ccccc1C	none
O=C(O)c1ccc(Nc2cc(Cl)c3nonc3c2[N+](=O)[O-])cc1	none
O=C(Nc1ccc(C(=O)Oc2ccccc2)c(O)c1)c1ccccc1	none
O=C(CSc1nc2cc(Cl)ccc2s1)c1ccco1	tim10-1 inh 43 | tim10-1 confirm 37
c1ccc(-c2nnn(C34CC5CC(CC(C5)C3)C4)n2)cc1	tim10-1 inh 46.6 | tim10-1 confirm inactive
CCCc1nc2ccccc2c(=O)n1/N=C/c1ccccc1O	none
Cc1ccc(-c2nnc(-c3ccccc3)c(-c3ccccc3)n2)cc1	none
COc1ccccc1CCNC(=O)CNC(=O)c1ccc2ccccc2c1	none
Nc1nn2c(-c3ccccc3)cc(=O)[nH]c2c1N=Nc1ccc(O)cc1	tim10-1 inh 40.7 | tim10-1 confirm inactive
c1ccc(-c2nc(N3CCOCC3)c3ccccc3n2)nc1	none
N/C(=N\OC(=O)c1ccc(Cl)cc1)c1cccnc1	tim10-1 inh 65.1 | tim10-1 confirm 61.8
Cc1c(C(=O)OCc2ccc(F)cc2)sc2nc3n(c(=O)c12)CCC3	none
CCCc1nnc(SCC(=O)N2CCCC(C)C2)n1CCOC (centres undefined)	none
COc1cc(N)c2ncccc2c1Br	none (no result: tim23-1 inh, tim10-1 inh, TIM10 inh, SKKanGAS inh)
Nn1cnnc1N/N=C/c1ccccc1C(F)(F)F	none
O=C(CN(C(=O)CCC(=O)Nc1nccs1)c1ccccc1F)NCc1ccccc1	none
Nc1nnc(-c2ccccc2)c(-c2ccccc2)n1	tim10-1 inh 41 | tim10-1 confirm inactive
Cc1ccc2c(c1)c(N=O)c(O)n2Cc1ccc(Cl)cc1	tim10-1 inh 49 | tim10-1 confirm 36
CC(C)C[C@H](NC(=O)c1[nH]cnc1C(=O)N[C@H](C)c1ccccc1)C(=O)OC(C)(C)C	SKKanGAS inh 57 (no result: PfHsp90 yeast 2)
Cc1ccc2c(c1)CCCN2S(=O)(=O)c1cccc(C(=O)Nc2ccccc2C(=O)O)c1	none
COc1ccc(/C=C(\C#N)C(=O)NCC2CCCO2)cc1OC (centres undefined)	tim10-1 inh 40 (no result: PfHsp90 yeast 2) | tim10-1 confirm inactive
CCn1c(O)c(/C=C2\C=Nc3ccccc32)sc1=Nc1ccc(C)cc1	none
COc1ccc(C(=S)N2CCCCCC2)cc1	tim10-1 inh 40 (no result: PfHsp90 yeast 2) | tim10-1 confirm inactive
Cc1ccc2c(CC(=O)NC3=NCCS3)coc2c1	none
COc1ccccc1C(=O)NNC(=O)C(=O)Nc1cccc(Cl)c1C	SKKanGAS inh 53
COC(=O)N/N=C/c1cc(N=Nc2ccccc2Cl)ccc1O	none
CC1=NN(c2nc(-c3ccc(Cl)cc3)cs2)C(=O)C1	tim10-1 inh 63 | tim10-1 confirm 29
